# Source: PubChem BioAssay (National Center for Advancing Translational Sciences (NCATS))
# Most compounds without a hit are left out; they make up all but 19% or so of the library.
# TDP1 cell CPT = qHTS for Inhibitors of human tyrosyl-DNA phosphodiesterase 1 (TDP1): qHTS in cells in presence of CPT. hit rate 12% among 420,000. AID 686979, 2013. chicken DT40 Tdp1-/-;hTDP1 cells + 20 nM CPT, ATP luminescence, 48 h. Potency, µM (series often up to 46.2 µM), inactives show at the top dose activity change, negative = growth inhibition, actives largely listed as inhibitors; further: potency means the concentration at half of the fitted maximal effect; nearly all actives have a fitted effect of over 55% in size
#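 Chicken DT40 Tdp1-/- cells complemented with human TDP1, 400 cells/well, exposed to compounds plus 20 nM camptothecin for at least 48 h at 37 C; viability read as ATP content by CellTiter-Glo luminescence.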
# uPA generation = qHTS for Inhibitors of Cell Surface uPA Generation | cell surface uPA generation assay, qHTS | Potency, µM (top dose mostly 38.3 µM), for the others: at the top dose activity change, negative = inhibition, hits mostly inhibitors | hit rate 0.31% among 330,000 | AID 540303, 2011; active means well fitted inhibition curve with a large enough effect; inconclusive means small, poorly fitted or top-dose-only effect; inactive means no such curve, though single readings can be large or run the other way; tested in mouse RAW 264.7 cells; further: potency means the concentration at half of the fitted maximal effect; nearly all actives have a fitted effect of over 55% in size
# IL-1B inflam inh = qHTS for Inhibitors of Inflammasome Signaling: IL-1-beta AlphaLISA Primary Screen. THP-1 LPS/ATP IL-1B secretion, AlphaLISA, 16 h; stronger effect = lower value. activity change, % at 57.5 µM. hit rate 4.7% among 360,000; in the data active means activity change below about -50%; inconclusive means mostly about -30% to -49%
#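 THP-1 cells pretreated 1 hr with compounds (up to 57.5 uM final), then stimulated with LPS (250 ng/mL final) plus ATP (1.25 mM final); secreted IL-1B measured by AlphaLISA after 16 hr, decreased signal indicating inhibition.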
# HT1080NT lethal = qHTS for induction of synthetic lethality in tumor cells producing 2HG: qHTS for the HT-1080-NT fibrosarcoma cell line. HT-1080-NT fibrosarcoma viability, CellTiter-Glo ATP luminescence, 48 h. Potency, µM (series often up to 46.1 µM), without a hit: at the highest dose activity, negative = less viability, actives largely listed as cytotoxic. hit rate 1.6% among 360,000. AID 686970, 2013;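 further: NT is the 2HG producing partner of a matched IDH1 knockdown line; potency means the concentration at half of the fitted maximal effect; 0% = DMSO-treated cells and -100% = media-only wells without cells; nearly all actives have a fitted effect of over 55% in size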
#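 Compounds were tested in concentration-response format on HT-1080-NT cells for 48 hours at 37 degrees C. Cell viability came from CellTiter-Glo luminescence; curves were classified by r2, response magnitude and activity.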
# HT1080 IDH1KD tx = qHTS for induction of synthetic lethality in tumor cells producing 2HG: qHTS for the HT-1080-IDH1KD cell line | HT-1080 IDH1 knockdown viability, ATP luminescence, 48 h | Potency, µM (series often up to 46.1 µM), inactives show top-dose activity, negative = toxicity, most hits filed as cytotoxic | hit rate 2% among 360,000;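 further: potency means the concentration at half of the fitted maximal effect; 0% = DMSO wells and -100% = cell-free medium wells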
#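 Cytotoxicity counter-line: IDH1KD HT-1080, 48 h, CellTiter-Glo. Curves classed by r2, magnitude and activity.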
# DT40 TDP1 no CPT = qHTS for Inhibitors of human tyrosyl-DNA phosphodiesterase 1 (TDP1): qHTS in cells in absence of CPT; DT40 Tdp1-/- hTDP1 cells, no CPT, ATP luminescence, 48 h; Potency, µM (titrated, usually from 46.2 µM), for inactives: top-dose activity change, negative = growth inhibition, actives largely listed as inhibitors; hit rate 15% among 420,000; AID 686978, 2013; further: potency means the concentration at half of the fitted maximal effect; nearly all actives have a fitted effect of over 55% in size
#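 Luminescent ATP content (CellTiter-Glo) served as the growth readout. Knockout chicken DT40 cells expressing human TDP1 were exposed to compounds without camptothecin for a minimum 48 hr at 37 °C.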
# Active calls of the source: *; ? = inconclusive; . = no result shown. Unless noted, the call rests on the fitted dose curve; in most records, active means well fitted curve in the direction sought with a large enough effect; inconclusive means small, poorly fitted or top-dose-only effect, or another doubt; inactive means no such curve, though single readings can be large; an effect the other way counts as inactive or inconclusive. Unless noted, on the % scale 0 is the no-effect control and ±100 the full control effect.
SMILES,TDP1 cell CPT,uPA generation,IL-1B inflam inh,HT1080NT lethal,HT1080 IDH1KD tx,DT40 TDP1 no CPT
COc1cccc(NC(=O)c2sc(NC(=O)c3ccncc3)nc2C)c1,-13.6%,1.1%,74.1,-19.3%,-6.6%,-21.2%
Cc1ccc(C(=O)O)cc1NC(=O)c1nsc2ccccc12,7.5%,.,.,.,.,0.0%
O=C(CSCC(=O)N1CCOCC1)Nc1nc(-c2ccccc2)cs1,-4.8%,5.9%,25.8,-0.2%,0.0%,-10.8%
COc1ccc(N2CCN(C(=O)c3cc(-c4cccs4)nc4ccccc34)CC2)cc1,?,-5.7%,-22.4,-15.7%,-8.1%,?
COC(=O)C1CN(Cc2ccccc2)C(=O)C1=O (configuration not stated),7.4%,0.8%,15.9,5.1%,-0.1%,-22.6%
CC(C)C[C@H](NC(=O)c1nc[nH]c1C(=O)NCCNC(=O)OC(C)(C)C)C(=O)CNCCNC(=O)c1[nH]cnc1C(=O)N[C@@H](C)C(=O)OC(C)(C)C,23.1µM*,-2.6%,-4.8,?,10.3%,?
COc1cccc2sc(=NC(=O)CS(=O)(=O)c3ccccc3)n(C)c12,?,.,3.5,2.1%,12.5%,14.6µM*
O=C(CCCn1c(=O)[nH]c2cc(Cl)ccc2c1=O)NCCCN1CCCC1,-24.2%,6.4%,14.1,17.8%,11.2%,-11.0%
Cc1cccc(Nc2ncnc3onc(-c4cccc(Cl)c4)c23)c1,20.6µM*,-26.7%,-7.3,1.1%,-1.0%,?
Cn1cc(CC(=O)N2CCN(c3ccc(Cl)cc3)CC2)c2ccccc21,?,-3.9%,-15.2,-23.6%,?,13µM*
O=C(NNC1=C(C(=O)C(F)(F)F)CCC1)c1cccc(O)c1,?,-10.6%,19.8,?,18.4µM*,?
CCOc1ccc(NC(=O)CSc2nc(C)cc(C)n2)cc1,?,10.6%,19.6,-2.2%,17.8%,?
O=Cc1cn(-c2ccccc2)nc1-c1cccnc1,-7.7%,-0.1%,-82.5*,-1.5%,0.0%,-1.9%
CCC1CCCCN1CCCNC(=O)CCC(=O)N1CC(C)Oc2ccccc21 (configuration not stated),-9.5%,3.9%,-19.4,-3.5%,-7.4%,-29.1%
Cc1nc2cc(C(=O)OCC(=O)NC34CC5CC(CC(C5)C3)C4)ccc2n1-c1ccccc1,5.8%,-3.3%,-65.9*,-13.0%,2.6%,?
CN1CCN(c2nnc(-c3ccc(F)cc3)c3ccccc23)CC1,-1.0%,-0.9%,-29.7,0.0%,-14.5%,0.9%
Cc1ccc(S(=O)(=O)N2CCOC2CNC(=O)C(=O)NCCCc2ccccc2)cc1 (configuration not stated),?,?,6.5,-17.7%,-14.9%,18.4µM*
CCC(C)(C)NC(=O)CN(Cc1ccco1)C(=O)CCC(=O)Nc1nccs1,1.3%,-0.7%,-2.5,15.5%,9.8%,-6.0%
O=C(CCc1nnc2n(Cc3ccc(F)cc3)c(=O)c3ccccc3n12)N1CCN(c2ccccn2)CC1,?,2.9%,?,13.7%,14.4%,20.6µM*
CCC1Sc2ccc(S(=O)(=O)CCC(=O)Nc3cccc(Br)c3)cc2NC1=O (configuration not stated),-25.2%,-11.0%,35.1,-1.1%,-23.1%,5.1%
COCCCN1C(=O)C(CC(=O)NCc2ccco2)CC(C(=O)N(C(C)C)C(C)C)=C1C (configuration not stated),2.7%,.,18.9,14.0%,17.6%,21.1%
C[C@H](NC(=O)C[C@@H]1C=C[C@@H](NC(=O)CN2CCOCC2)[C@@H](CO)O1)c1ccccc1,-5.5%,.,3.0,18.8%,12.5%,1.3%
CCOC(=O)N/N=C\c1ccc(-c2cc(Cl)ccc2Cl)o1,?,-4.2%,44.6,-22.4%,-25.1%,-22.2%
O=C(Nc1ccccc1-c1nc2ccccc2s1)c1ccc(Br)o1,-21.8%,.,24.9,16.2%,-0.8%,-16.6%
CCCCCc1ccc(OCCCC[n+]2ccccc2)c(CCCCC)c1,2.59µM*,-12.4%,-92.8*,23.1µM*,8.2µM*,2.59µM*
SMILES,TDP1 cell CPT,uPA generation,IL-1B inflam inh,HT1080NT lethal,HT1080 IDH1KD tx,DT40 TDP1 no CPT
O=C(CN(C(=O)c1csnn1)c1cccc(C(F)(F)F)c1)NCCc1ccccc1,0.4%,1.5%,7.1,-15.4%,-9.1%,-11.7%
Cc1ccc(CN2CCN(/N=C/C(Br)=C\c3ccccc3)CC2)cc1,?,10.0%,.,-2.3%,-1.2%,4.11µM*
Oc1c(Cl)cc(Cl)c2cccnc12,18.4µM*,?,125.9,?,20.6µM*,8.2µM*
CCOc1ccc(N/C(C)=C/C(=O)c2ccc3c(c2)OCCO3)cc1,-20.8%,-3.8%,-76.9*,20.9%,-13.9%,?
COc1ccc(-n2c(=O)c3c4c(sc3n(Cc3ccc(F)cc3)c2=O)CCCC4)c(OC)c1,20.6µM*,.,.,.,.,14.6µM*
CC1=NN(c2nc(-c3ccc(C)cc3)cs2)C(=O)C1N=Nc1ccccc1O (configuration not stated),4.11µM*,-0.8%,241.0,-27.4%,?,4.61µM*
O=C(NC1CCCc2c1cnn2-c1ccccc1F)c1ccncc1 (configuration not stated),10.3µM*,.,23.1,-0.9%,-23.4%,5.8µM*
O=C(Nc1cccc2nsnc12)c1cc2c(cc1Cl)Sc1nccn1S2(=O)=O,23.1µM*,1.2%,6.0,8.9%,-0.3%,?
C=C(C)c1cccc(C(C)(C)NC(=O)N2CCC(C)CC2)c1,18.4µM*,6.7%,?,-1.3%,6.2%,?
CCOC(=O)C1CCN(C(=O)c2cc3c(-c4ccc(OC)c(OC)c4)nn(C)c3s2)CC1,16.4µM*,2.5%,15.4,-17.6%,-14.7%,20.6µM*
O=C(Oc1cccccc1=O)c1ccccc1,18.4µM*,?,-2.5,-13.4%,-7.3%,20.6µM*
COc1ccccc1CNc1ncnc2onc(-c3ccc(F)cc3)c12,-29.7%,.,.,.,.,-32.4%
O=C(OCc1c(-c2ccccc2)ncc2ccccc12)c1ccccc1C(F)(F)F,1.03µM*,-10.3%,-2.0,?,?,?
CCCN(CCC)CCNC(=O)C1CCN(c2nc3ccc(CC)cc3s2)CC1,8.2µM*,.,.,.,.,6.51µM*
